# Assay results reported in PubChem BioAssay (NCATS).
# Values joined by “and” are separate entries in the source; they are usually repeats but may differ in a detail not shown here. Equal values may be shown once. Results filed as inconclusive are left out. Entries that show only a call come without a potency. The source holds several records for some structures; these can differ, active in one and inactive in another. Active and inactive are the calls of the source. The call rests on the fitted dose curve; in most records, active means well fitted curve in the direction sought with a large enough effect; inconclusive means small, poorly fitted or top-dose-only effect, or another doubt; inactive means no such curve, though single readings can be large; an effect the other way counts as inactive or inconclusive.
# How the values were obtained:
# [1] = target: Glutathione peroxidase 1 (Homo sapiens) (UniProt P07203); test: Primary qHTS Assay for Inhibitors of Recombinant Selenoprotein Glutathione Peroxidase 1 (GPX1) (AID 1845191); further: nearly all actives have a fitted effect of over 65% in size
# In short: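 NADPH consumption tracked by fluorescence at 340/450 nm between t=0 and t=15 min, room temperature. Final mix: 10 nM GPX1, 100 nM glutathione reductase, 1 mM GSH, 0.5 mM NADPH, 0.5 mM cumene hydroperoxide, 0.01% BSA; 30 min compound–enzyme preincubation.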
# [2] = target: Phospholipid hydroperoxide glutathione peroxidase GPX4 (Homo sapiens) (UniProt P36969); test: Primary qHTS Assay for Inhibitors of Recombinant Selenoprotein Glutathione Peroxidase 4 (GPX4) (AID 1845192); further: nearly all actives have a fitted effect of over 65% in size; further: potency means the concentration at half of the fitted maximal effect
# In short: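 NADPH consumption followed by fluorescence at 340/450 nm, t=0 and after 15 min at room temperature. Reaction started with cumene hydroperoxide (0.5 mM final) after 30 min compound–GPX4 preincubation; final 200 nM GPX4, 100 nM GR, 1 mM GSH, 0.5 mM NADPH.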
# [3] = Quantitative High-Throughput drug screen in 47 multiple myeloma cell lines against the NCATS MIPE library collection: ARD_JJKsccE7 cell viability assay (AID 1918929; further: potency means the concentration at half of the fitted maximal effect)
# In short: (§1)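 Myeloma cell lines, 500 cells per well, exposed to MIPE 4.0 library compounds for 48 h at 37C, 5% CO2. Viability from ATP by CellTiter-Glo luminescence; normalised to DMSO (100%) and media-only (0%) wells.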
# [4] = Quantitative High-Throughput drug screen in 47 multiple myeloma cell lines against the NCATS MIPE library collection: Karpas620_DSMZ cell viability assay (AID 1918959); further: nearly all actives have a fitted effect of over 30% in size
# In short: (§2)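 Approved and investigational drugs from MIPE 4.0 were added by pin tool to 500 cells per well. After 48 hours at 37C, ATP-based CellTiter-Glo luminescence indicated remaining viability.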
# [5] = Quantitative High-Throughput drug screen in 47 multiple myeloma cell lines against the NCATS MIPE library collection: FR4_PLB cell viability assay (AID 1918924; further: nearly all actives have a fitted effect of over 35% in size)
# In short: as §2
# [6] = Quantitative High-Throughput drug screen in 47 multiple myeloma cell lines against the NCATS MIPE library collection: EJM_DSMZ cell viability assay (AID 1918926; further: nearly all actives have a fitted effect of over 30% in size; further: potency means the concentration at half of the fitted maximal effect)
# In short: as §1
# [7] = Quantitative High-Throughput drug screen in 47 multiple myeloma cell lines against the NCATS MIPE library collection: AMO1_DSMZ cell viability assay (AID 1918927; further: nearly all actives have a fitted effect of over 30% in size; further: potency means the concentration at half of the fitted maximal effect)
# In short: as §1
# [8] = Quantitative High-Throughput drug screen in 47 multiple myeloma cell lines against the NCATS MIPE library collection: ARP1_JJKsccF8 cell viability assay (AID 1918928; further: nearly all actives have a fitted effect of over 40% in size; further: potency means the concentration at half of the fitted maximal effect)
# In short: (§3)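 CellTiter-Glo luminescence after 48 h exposure gives viability, scaled between DMSO-only (100%) and media-only (0%) controls. Library compounds are pinned onto 500 myeloma cells per well, incubated at 37C with 5% CO2.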
# [9] = Quantitative High-Throughput drug screen in 47 multiple myeloma cell lines against the NCATS MIPE library collection: KMM1_JCRB cell viability assay (AID 1918960); further: nearly all actives have a fitted effect of over 30% in size
# In short: as §3
# [10] = Quantitative High-Throughput drug screen in 47 multiple myeloma cell lines against the NCATS MIPE library collection: Karpas417_ECACC cell viability assay (AID 1918961); conditions: Karpas417 myeloma viability, CellTiter-Glo ATP luminescence, 48 h; viability (% of DMSO): at 45.8 µM (top of the series)
# In short: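 Inhibition of cell viability is measured here. Each line was plated at 500 cells per well, treated with MIPE 4.0 drugs, kept 48 hours at 37C, then assayed for ATP content by CellTiter-Glo luminescence.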
# [11] = target: Metallo-beta-lactamase type 2 (Klebsiella pneumoniae) (UniProt C7C422); test: qHTS to identify inhibitors of the New Delhi Metallo-beta-lactamase (NDM): assay validation screen against the NCATS LOPAC Collection (AID 1794843)
# In short: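 Absorbance at 485 nm from nitrocefin turnover (50 uM solution added), read at plateau, gives the read-out. Compounds in DMSO were incubated first with 2 nM final NDM-1 in pH 7.0 HEPES buffer containing 1 uM ZnSO4 and 0.01% Tween20.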
# [12] = Quantitative High-Throughput drug screen in 47 multiple myeloma cell lines against the NCATS MIPE library collection: Delta47_JCRB cell viability assay (AID 1918925; further: potency means the concentration at half of the fitted maximal effect; nearly all actives have a fitted effect of over 45% in size)
# In short: as §1
# Chain of Metallo-beta-lactamase type 2 (Klebsiella pneumoniae) (C7C422 whole entry, looked up): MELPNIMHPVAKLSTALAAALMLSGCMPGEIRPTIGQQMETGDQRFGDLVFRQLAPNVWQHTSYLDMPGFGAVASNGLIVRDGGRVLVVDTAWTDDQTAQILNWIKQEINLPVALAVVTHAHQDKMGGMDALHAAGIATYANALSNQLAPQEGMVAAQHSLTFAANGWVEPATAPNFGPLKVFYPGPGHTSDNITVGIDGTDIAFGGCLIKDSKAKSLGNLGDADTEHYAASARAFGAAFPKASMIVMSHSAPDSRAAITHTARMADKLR
# Chain of Glutathione peroxidase 1 (Homo sapiens) (P07203 whole entry, looked up): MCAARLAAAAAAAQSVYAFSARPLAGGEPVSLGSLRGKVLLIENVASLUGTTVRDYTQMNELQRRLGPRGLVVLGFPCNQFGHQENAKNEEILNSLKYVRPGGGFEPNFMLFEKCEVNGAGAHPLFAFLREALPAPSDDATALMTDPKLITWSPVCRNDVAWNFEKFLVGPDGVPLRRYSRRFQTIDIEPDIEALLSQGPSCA
# Chain of Phospholipid hydroperoxide glutathione peroxidase GPX4 (Homo sapiens) (P36969 whole entry, looked up): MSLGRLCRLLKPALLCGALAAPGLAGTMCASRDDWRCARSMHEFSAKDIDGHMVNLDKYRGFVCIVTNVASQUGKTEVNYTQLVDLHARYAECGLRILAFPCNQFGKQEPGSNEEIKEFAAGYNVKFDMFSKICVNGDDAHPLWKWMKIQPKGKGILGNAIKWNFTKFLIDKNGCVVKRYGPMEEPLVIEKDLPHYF
structure (smiles),measurement,setting,value
C[C@](N)(Cc1ccc(O)c(O)c1)C(=O)O,Potency,[1],inactive
same,Potency,[2],inactive and 14.3 µM (active)
same,Potency,[3],inactive
same,Potency,[4],inactive
Cc1cn([C@H]2C[C@H](N=[N+]=[N-])[C@@H](CO)O2)c(=O)[nH]c1=O,Potency,[1],inactive
same,Potency,[5],inactive
same,Potency,[6],7.43 µM (active)
same,Potency,[7],inactive
same,Potency,[8],inactive
same,Potency,[3],inactive
same,Potency,[4],inactive
same,Potency,[9],inactive
same,viability (% of DMSO),[10],84.8% (active)
COc1ccc(CCN(C)CCCC(C#N)(c2ccc(OC)c(OC)c2)C(C)C)cc1OC (configuration not stated),Potency,[1],inactive
COc1cc2nc(N(C)CCCNC(=O)C3CCCO3)nc(N)c2cc1OC (configuration not stated),outcome,[11],inactive
same,Potency,[1],inactive
same,Potency,[6],inactive
same,Potency,[4],inactive
same,Potency,[9],inactive
COc1ccccc1N1CCN(CC(O)COc2cccc3ccccc23)CC1 (configuration not stated),outcome,[11],inactive
same,Potency,[1],inactive
same,Potency,[6],inactive
same,Potency,[7],inactive
same,Potency,[8],9.35 µM (active)
same,Potency,[4],inactive
same,Potency,[9],inactive
NC(=O)OCC(COC(N)=O)c1ccccc1,outcome,[11],inactive
same,Potency,[1],inactive
same,Potency,[6],inactive
same,Potency,[7],inactive
same,Potency,[8],inactive
same,Potency,[3],inactive
same,Potency,[4],inactive
same,Potency,[9],inactive
Cn1c(=O)c2[nH]cnc2n(C)c1=O,Potency,[1],inactive
same,Potency,[2],inactive
same,Potency,[6],inactive
same,Potency,[7],inactive
same,Potency,[8],inactive
same,Potency,[4],inactive
same,Potency,[9],inactive
CCC1(c2ccccc2)C(=O)NCNC1=O,Potency,[1],inactive
same,Potency,[5],inactive
same,Potency,[12],2.96 µM (active)
same,Potency,[6],inactive
same,Potency,[7],10.5 µM (active)
same,Potency,[8],inactive
same,Potency,[3],14.8 µM (active)
same,Potency,[4],inactive
OCCN(CCO)c1nc(N2CCCCC2)c2nc(N(CCO)CCO)nc(N3CCCCC3)c2n1,outcome,[11],inactive
same,Potency,[1],inactive
same,Potency,[7],23.5 µM (active)
